Pf growth 96h: Primary qHTS for delayed death inhibitors of the malarial parasite plastid, 96 hour incubation; 320,000 tested, 6.9% active; Potency, µM (series often up to 28.7 µM), most hits filed as inhibitors; P. falciparum luciferase reporter growth, 96 h
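Erythrocytes infected with luciferase-expressing P. falciparum were dispensed at 2% hematocrit and 0.05% parasitemia (final), then incubated with compounds 96 hours at 37 C in 5% CO2. Luminescence after detection reagent addition reported growth.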
Pf growth 48h: Primary qHTS for delayed death inhibitors of the malarial parasite plastid, 48 hour incubation | 310,000 tested, 5.9% active | AID 504832, 2011 | P. falciparum luciferase growth in erythrocytes, 48 h | Potency, µM (highest dose often 28.7 µM), hits mostly inhibitors
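Luciferase-expressing parasites in RBCs, 2% Hct / 0.1% parasitemia final; RPMI 1640 + 0.5% Albumax; 37 C, 5% CO2, one generation; luminescence read-out, lower signal = inhibition.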
Cycloheximide cs: Cycloheximide Counterscreen for Small Molecule Inhibitors of Shiga Toxin; cell reporter, cycloheximide protein synthesis inhibition counterscreen; max response, %; 300,000 tested, 12% active; in the data active = max response mostly above about 13%, no sharp cut-off; inactive = mostly below about 14%; note: read at 38.3 µM for the half of the compounds with a filed dose
Shiga inhibitor: A qHTS for Small Molecule Inhibitors of Shiga Toxin. AID 2315, 2010. Vero cells, Shiga toxin protein synthesis inhibition reporter. 290,000 tested, 9.2% active. inhibition, % at 38.7 µM; in the data active = inhibition mostly above about 28%, no sharp cut-off; inactive = mostly below about 43%
Hits are given with their value; 0 = inactive; ? = inconclusive; - = no result shown; + = active, no number; ! = a repeat was not active; [ ] = dose if it differs, or a comment. Rows were chosen to be rich in hits. Some 21% of all compounds tested hit in one or more screens of this group. Unless noted, calls come from the whole dose curve; as a rule, active = well fitted inhibition curve with a large enough effect; inconclusive = small, poorly fitted or top-dose-only effect, or another doubt; inactive = no such curve, though single readings can be large or run the other way.

SMILES	Pf growth 96h	Pf growth 48h	Cycloheximide cs	Shiga inhibitor
CSc1nnc2c(n1)[nH]c1c(C)cccc12	5.2µM	8.3µM	0	0
CCCOCn1cc(F)c(=O)[nH]c1=O	5.2µM	?	0	0
CCCCCCCOc1ccc(-c2ccc(C#N)cn2)cc1	6.57µM	0	0	0
Cc1cn(Cc2ccccc2Cn2cc(C)c(=O)[nH]c2=O)c(=O)[nH]c1=O	0	0	0	0
CC(C)[C@H](NC(=O)OCc1ccccc1)C(=O)OCC(=O)N1CCN(c2ccccc2)CC1	?	0	-	-
NNC(=O)c1cc2c(s1)-c1cc(Cl)ccc1SC2	0	9.3µM	28	0
CS/C(N)=N/N=C/c1cc(Br)cc(Br)c1O	?	?	17	65
COC(=O)[C@]1(CC(C)C)N[C@H](c2ccc(-c3cccc(Cl)c3)cc2)[C@@H]2C(=O)N(C)C(=O)[C@@H]21	1.31µM	2.62µM	-	-
COc1ccc(/C=C/C(=O)OCC(=O)c2c(N)n(C)c(=O)n(C)c2=O)cc1	0	0	0	0
CN(C[C@@H](Cc1cccc2ccccc12)N(C[C@H](Cc1ccccc1)N(CCc1ccccc1)N=O)N=O)N=O	0	0	0	0
CC(C#Cc1ccc2c(c1)COc1c3ccccc3nn1-2)OC(C)(C)C (stereo not given)	0	0	-	-
CCCC[C@@H]1CCCO[C@@](C(=O)NCCOC)(C(F)(F)F)C1	-	-	0	0
CC(=O)c1ccc(-c2ccc(C3C4C=CCCC4(C)C(=O)N3Cc3ccccc3)c(F)c2)cc1 (stereo not given)	-	-	0	0
C=CCN(c1ccccc1C(=O)O)S(=O)(=O)c1ccc(NC(=O)OC)cc1	0	2.3µM	0	0
CC12CCC(C(=O)N3CCCCC3)([C@H](Br)C1=O)C2(C)C (stereo not given in full)	0	0	0	0
Cc1nnc(N/N=C/c2c(Cl)cccc2Cl)n1N	0	0	0	0
CC(=O)Nc1ccc2cc3ccc(NC(C)=O)cc3nc2c1	?	?	21.0	0
CCn1c(SCC(=O)NCc2ccccc2)nnc1C(CO)NC(=O)c1ccccc1 (stereo not given)	0	0	0	0
O=C(Nc1nncs1)C1CC(=O)N(C2CCCC2)C1 (stereo not given)	0	0	0	0
COc1ccc(O)c(C2=Nc3ccccc3N=C(c3ccco3)C2)c1	0	0	8.7	0
CC(=O)c1cccc(NC(=O)c2cc(-c3cccs3)on2)c1	0	0	14	0
O=[N+]([O-])c1cccc(NC(=S)N2CCc3ccccc3C2)c1	0	0	59	79
S=C(Nc1ccccc1)N1CCc2ccccc21	?	0	14	-
O=S(=O)(Nc1nc2ccccc2nc1NCC1CCCO1)c1cc(Cl)ccc1Cl (stereo not given)	0	0	0	0
CCCC(=O)Nc1ccc(NC(=O)c2ccccc2)nc1	0	0	20.8	39.6
SMILES	Pf growth 96h	Pf growth 48h	Cycloheximide cs	Shiga inhibitor
COc1cccc(NC(=O)CSc2nc3ccccc3c(=O)n2CCCC(=O)NCC2CCCO2)c1 (stereo not given)	9.3µM	?	0	0
O=C(Nc1ccc(Cl)cc1)Nc1cccc2nsnc12	0	0	64	114
Cn1c(N)c(C(=O)COC(=O)c2cc(-c3ccco3)nc3ccccc23)c(=O)n(C)c1=O	?	?	21	0
Cc1cc(C)c(NC(=O)C2=COCCO2)c(C)c1	0	0	-	-
N#Cc1cc(Oc2cccc3cccnc23)c(-n2nnc3ccccc32)cc1C#N	0	1.9µM	0	0
O=C(Nc1ccccc1)c1ccc(-c2ccc(Br)cc2)o1	0	0	38	54
CC1CC(C)CN(C(=O)COC(=O)CNC(=O)C23CC4CC(CC(C4)C2)C3)C1 (stereo not given)	0	0	-	-
COc1ccc(NC(=O)COc2ccccc2)c(OC)c1	-	0	34	51
CC(=O)NCCc1ccc(C(=O)Cn2cnc3ccccc3c2=O)cc1	0	0	79	78
Cn1nc(-c2ccccc2)cc1NC(=O)c1cccs1	0	0	0	0
Cc1ccccc1NC(=O)NNC(=O)CCc1ccccc1	?	0	0	0
Cc1nc2c(-c3ccc(F)cc3)cnn2c2c1CCC2	0	0	38	53
CCOC(=O)/C=c1\s/c(=C\c2ccc3cc(OC)ccc3c2)c(=O)n1CC(=O)NCc1ccc2c(c1)OCO2	?	?	0	0
Cc1ccc(OCc2nnc(SCc3cc(=O)[nH]c4ccccc34)n2-c2ccccc2)cc1	5.9µM	?	0	0
Fc1cccc(F)c1-n1c(CN2CCCCC2)csc1=S	12µM	?	0	0
Cc1nn(CCC#N)c(NC(=O)c2ccc(Cl)cc2Cl)c1P(=O)(Nc1ccc([N+](=O)[O-])cc1)N1CCOCC1 (stereo not given)	-	8.3µM	0	0
CC(C)C[C@@H](CN(N=O)[C@@H](Cc1ccccc1)CN(C)N=O)N(CCc1ccccc1)N=O	?	?	0	0
Cn1c(=O)c2c(ncn2CC(=O)Nc2nccs2)n(C)c1=O	0	0	0	0
COc1ccc(NC(=O)COc2cccc3c2OC(C)(C)C3)c(OC)c1	10µM	?	-	-
O=C(CCC(=O)Nc1nnc(C2CCCCC2)s1)NCc1ccc(F)cc1	0	0	0	0
COc1ccc(C(=O)NCCN2CCOCC2)c(OC)c1	?	0	0	0
COc1ccc(-n2cnnc2SCC(=O)Nc2ccccc2F)cc1	0	0	0	0
Nc1cccc2cc(-c3ccccc3)oc12	0	0	-	-
CC(C)(C)NC(=O)c1ccc2nccnc2c1	-	0	0	0
Cc1cccc(N/C=C/c2onc(C)c2[N+](=O)[O-])c1	0	0	31	89
SMILES	Pf growth 96h	Pf growth 48h	Cycloheximide cs	Shiga inhibitor
COc1ccc(-c2nnc(SCC3CCCO3)n2C)cc1 (stereo not given)	0	0	38	0
CC(=O)Nc1ccc(NC(=O)c2ccccc2-n2cnnn2)cc1	0	0	-	-
O=C(CC(=O)Nc1cc(Cl)ccc1Cl)Nc1cc(Cl)ccc1Cl	?	-	0	0
COc1ccc(C(=O)NCCn2ccc3ccccc32)c(OC)c1	0	0	38	0
CN(Cc1ccc(F)cc1)C(=O)c1cccc(S(=O)(=O)N2CCN(c3ccccc3)CC2)c1	?	9.28µM	-	-
O=C(O)c1ccc(N(Cc2ccccc2)S(=O)(=O)c2ccccc2)cc1	9.3µM!	0	0	0
COc1ccc(C2CCCN2C(=O)Nc2ccccc2)cc1OC (stereo not given)	?	-	0	0
O=C(/C(=C/O)N=Nc1ccccc1)c1cccs1	0	?	39	0
CCOc1ccc(C(=O)NNC(=O)CCNC(=O)c2ccc(Br)cc2)cc1OC	?	0	-	-
COc1cccc(COCC(O)Cn2cnc3cc(C)c(C)cc32)c1 (stereo not given)	?	0	0	0
O=C(c1ccc(-c2ccc([N+](=O)[O-])cc2)o1)N1CCCCC1	0	0	43	93
Cc1c(C(=O)NCc2cccnc2)sc2nc(-c3ccccc3)cn12	?	?	24	31
CC1O[C@@H](O[C@H](C)CC[C@@H](C)O[C@H]2OC(C)[C@@H](O)C[C@H]2O)C(O)C[C@H]1O (stereo not given in full)	0	0	-	-
COc1ccc(NC(=O)COc2ccc(Br)cc2)c(OC)c1	?	0	13	30
CC(=O)n1cc(N(C(=O)CCl)c2ccc(C)cc2)c2ccccc21	?	?	22	0
Cc1cc2c(n1-c1ccc(C(=O)O)cc1)CCCCC2	0	0	0	0
CCOC(=O)c1c(C)[nH]c(C(=O)COC(=O)CNC(=O)c2ccc(Cl)cc2Cl)c1C	0	0	0	0
CC(=O)c1cnc2cc(C)nn2c1C	?	0	0	0
COc1ccc(C(=O)Cn2cnc3ccccc3c2=O)c(OC)c1	?	0	0	0
